Holding throughout (assay): DAPPL (digital affinity profiling via proximity ligation, sequencing); 10 mM Tris-HCl pH 7.5, 50 mM NaCl, 1 mM DTT, 4% glycerol, room temperature, 30 min; GST-TFs on glutathione beads, 16-mer random dsDNA library, 0.1% formaldehyde crosslink after washing; high values mean tight binding
One experiment addresses T1, FEV (Homo sapiens, UniProt Q99581 1-238).
T1 sequence: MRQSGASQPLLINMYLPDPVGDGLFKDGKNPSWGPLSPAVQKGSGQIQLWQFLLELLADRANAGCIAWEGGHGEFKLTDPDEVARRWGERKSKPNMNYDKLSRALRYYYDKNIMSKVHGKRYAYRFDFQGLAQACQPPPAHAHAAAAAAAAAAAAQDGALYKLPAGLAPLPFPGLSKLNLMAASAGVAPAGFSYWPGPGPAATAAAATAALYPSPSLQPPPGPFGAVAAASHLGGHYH
The note with it: protein: recombinant; tags: N-terminal GST; dsDNA, one strand shown. A digest of the protocol: (§1)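 Pools were built from human transcription factors expressed in yeast as GST fusions, captured on glutathione beads and DNA-barcoded, along with a tag-only sample. Incubation with 200 nmole of a 16-mer random double-stranded DNA library lasted 30 min at room temperature in Tris/NaCl/DTT/glycerol buffer, and was followed by washing, 0.1% formaldehyde crosslinking, proximity ligation, PCR amplification and Illumina NextSeq500 sequencing. Binding signal is the quotient of each hexamer's read frequency for a factor and its frequency for the tag-only sample.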

The target in the next experiment is ETV5 (Homo sapiens, UniProt P41161 1-510). The note with it: protein: recombinant; tags: N-terminal GST; dsDNA, one strand shown. A digest of the protocol: as §1
For another experiment, the target named is HSF1 (Homo sapiens, UniProt Q00613 1-529). The conditions noted are these: protein: recombinant; tags: N-terminal GST; chain copies: 3; dsDNA, one strand shown. A digest of the protocol: as §1
The next experiment has as its target T2, SPIC (Homo sapiens, UniProt Q8N5J4 1-248).
T2 sequence: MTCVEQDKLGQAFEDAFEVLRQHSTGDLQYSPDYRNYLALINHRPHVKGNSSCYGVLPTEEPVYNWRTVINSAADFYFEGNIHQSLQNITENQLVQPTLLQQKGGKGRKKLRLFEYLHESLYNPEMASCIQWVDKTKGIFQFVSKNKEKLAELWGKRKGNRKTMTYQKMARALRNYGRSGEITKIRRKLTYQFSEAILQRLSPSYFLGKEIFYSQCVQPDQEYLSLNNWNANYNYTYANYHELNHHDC
The conditions noted are these: protein: recombinant; tags: N-terminal GST; dsDNA, one strand shown. A digest of the protocol:
as §1

The target of another experiment is ELF4 (Homo sapiens, UniProt Q99607 1-663). The note with it: protein: recombinant; tags: N-terminal GST; dsDNA, one strand shown. A digest of the protocol: as §1
In a further experiment the target is T3, ELK4 (Homo sapiens, UniProt P28324-2 1-405).
T3 sequence: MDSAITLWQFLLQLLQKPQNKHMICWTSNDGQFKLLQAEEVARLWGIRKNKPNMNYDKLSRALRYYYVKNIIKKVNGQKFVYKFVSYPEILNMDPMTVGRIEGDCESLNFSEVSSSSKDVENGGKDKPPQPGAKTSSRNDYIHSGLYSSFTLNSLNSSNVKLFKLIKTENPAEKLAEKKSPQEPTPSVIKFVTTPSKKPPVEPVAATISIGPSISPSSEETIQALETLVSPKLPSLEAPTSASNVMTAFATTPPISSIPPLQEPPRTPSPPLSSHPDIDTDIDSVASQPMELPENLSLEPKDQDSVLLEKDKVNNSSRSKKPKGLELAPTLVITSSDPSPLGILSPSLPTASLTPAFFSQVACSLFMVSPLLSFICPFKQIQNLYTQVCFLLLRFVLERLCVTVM
The note with it: protein: recombinant; tags: N-terminal GST; dsDNA, one strand shown. A digest of the protocol:
as §1

A further experiment addresses T4, ETV2 (Homo sapiens, UniProt O00321 1-342).
T4 sequence: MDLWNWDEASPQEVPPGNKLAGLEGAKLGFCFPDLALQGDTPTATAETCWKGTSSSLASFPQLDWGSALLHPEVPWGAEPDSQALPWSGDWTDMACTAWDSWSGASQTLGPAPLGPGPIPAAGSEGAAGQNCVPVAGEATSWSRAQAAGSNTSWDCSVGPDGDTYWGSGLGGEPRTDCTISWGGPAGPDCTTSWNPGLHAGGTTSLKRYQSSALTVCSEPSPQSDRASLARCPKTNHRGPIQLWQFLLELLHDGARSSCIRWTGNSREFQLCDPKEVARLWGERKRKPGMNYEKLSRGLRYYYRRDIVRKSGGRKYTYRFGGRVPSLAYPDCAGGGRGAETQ
The note with it: protein: recombinant; tags: N-terminal GST; dsDNA, one strand shown. Put shortly: as §1

For a further experiment, the target named is T5, ELF3 (Homo sapiens, UniProt P78545 1-371).
T5 sequence: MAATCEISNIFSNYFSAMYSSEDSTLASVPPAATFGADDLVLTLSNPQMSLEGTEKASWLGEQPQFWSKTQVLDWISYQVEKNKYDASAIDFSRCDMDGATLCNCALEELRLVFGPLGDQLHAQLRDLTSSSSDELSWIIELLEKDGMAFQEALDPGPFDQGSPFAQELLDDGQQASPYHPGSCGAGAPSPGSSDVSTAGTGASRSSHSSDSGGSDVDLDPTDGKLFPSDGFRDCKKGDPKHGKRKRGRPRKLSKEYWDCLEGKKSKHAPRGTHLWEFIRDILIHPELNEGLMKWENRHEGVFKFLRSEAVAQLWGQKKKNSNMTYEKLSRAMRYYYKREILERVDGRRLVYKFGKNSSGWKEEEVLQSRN
The note with it: protein: recombinant; tags: N-terminal GST; dsDNA, one strand shown. Put shortly:
as §1

The target of a further experiment is CRX (Homo sapiens, UniProt O43186 1-299). The note with it: protein: recombinant; tags: N-terminal GST; dsDNA, one strand shown. A digest of the protocol:
as §1

The next experiment has as its target ETV1 (Homo sapiens, UniProt P50549 1-477). The note with it: protein: recombinant; tags: N-terminal GST; dsDNA, one strand shown. Put shortly:
as §1

The values below come from PMC7862700, “An all-to-all approach to the identification of sequence-specific readers for epigenetic DNA modifications on cytosine”.

Sequence of HSF1 (Q00613 whole entry): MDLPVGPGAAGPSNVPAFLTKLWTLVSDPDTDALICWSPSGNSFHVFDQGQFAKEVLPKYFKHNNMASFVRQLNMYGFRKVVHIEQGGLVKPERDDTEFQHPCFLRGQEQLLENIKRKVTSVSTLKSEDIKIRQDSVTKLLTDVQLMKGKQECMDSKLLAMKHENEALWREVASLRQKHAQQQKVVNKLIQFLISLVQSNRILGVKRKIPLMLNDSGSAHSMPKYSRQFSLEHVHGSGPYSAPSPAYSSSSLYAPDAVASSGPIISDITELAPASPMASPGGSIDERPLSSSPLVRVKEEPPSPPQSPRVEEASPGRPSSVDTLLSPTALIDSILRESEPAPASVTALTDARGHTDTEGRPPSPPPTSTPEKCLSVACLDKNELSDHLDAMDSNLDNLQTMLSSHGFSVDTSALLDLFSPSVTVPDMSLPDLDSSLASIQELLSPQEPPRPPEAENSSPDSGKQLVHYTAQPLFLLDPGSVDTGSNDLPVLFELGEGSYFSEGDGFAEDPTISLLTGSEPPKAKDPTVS
Sequence of ELF4 (Q99607 whole entry): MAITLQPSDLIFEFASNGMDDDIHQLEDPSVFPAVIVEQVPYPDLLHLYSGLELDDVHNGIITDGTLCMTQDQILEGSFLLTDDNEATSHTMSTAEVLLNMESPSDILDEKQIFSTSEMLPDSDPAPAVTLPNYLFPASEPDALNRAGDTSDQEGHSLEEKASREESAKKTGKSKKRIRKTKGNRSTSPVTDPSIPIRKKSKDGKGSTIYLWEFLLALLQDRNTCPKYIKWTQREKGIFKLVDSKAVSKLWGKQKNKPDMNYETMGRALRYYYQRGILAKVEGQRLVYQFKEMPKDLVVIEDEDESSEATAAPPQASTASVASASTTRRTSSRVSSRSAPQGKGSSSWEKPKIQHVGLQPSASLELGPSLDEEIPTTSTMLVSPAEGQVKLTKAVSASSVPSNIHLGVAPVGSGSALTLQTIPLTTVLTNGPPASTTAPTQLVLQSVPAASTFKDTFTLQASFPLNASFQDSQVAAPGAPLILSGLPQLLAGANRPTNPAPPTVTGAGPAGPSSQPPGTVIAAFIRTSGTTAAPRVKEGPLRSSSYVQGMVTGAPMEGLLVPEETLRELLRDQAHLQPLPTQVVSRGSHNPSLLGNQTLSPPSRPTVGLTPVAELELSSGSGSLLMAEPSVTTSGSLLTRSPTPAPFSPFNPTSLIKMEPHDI
Sequence of CRX (O43186 whole entry): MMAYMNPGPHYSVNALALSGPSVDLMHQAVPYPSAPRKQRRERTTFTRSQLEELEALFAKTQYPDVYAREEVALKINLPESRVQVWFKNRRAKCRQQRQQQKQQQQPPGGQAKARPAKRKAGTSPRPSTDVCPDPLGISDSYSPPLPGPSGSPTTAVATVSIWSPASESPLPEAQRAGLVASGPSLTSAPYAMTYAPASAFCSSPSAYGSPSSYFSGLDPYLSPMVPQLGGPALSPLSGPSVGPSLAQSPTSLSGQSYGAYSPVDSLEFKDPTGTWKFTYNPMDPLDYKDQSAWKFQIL
Sequence of ETV1 (P50549 whole entry): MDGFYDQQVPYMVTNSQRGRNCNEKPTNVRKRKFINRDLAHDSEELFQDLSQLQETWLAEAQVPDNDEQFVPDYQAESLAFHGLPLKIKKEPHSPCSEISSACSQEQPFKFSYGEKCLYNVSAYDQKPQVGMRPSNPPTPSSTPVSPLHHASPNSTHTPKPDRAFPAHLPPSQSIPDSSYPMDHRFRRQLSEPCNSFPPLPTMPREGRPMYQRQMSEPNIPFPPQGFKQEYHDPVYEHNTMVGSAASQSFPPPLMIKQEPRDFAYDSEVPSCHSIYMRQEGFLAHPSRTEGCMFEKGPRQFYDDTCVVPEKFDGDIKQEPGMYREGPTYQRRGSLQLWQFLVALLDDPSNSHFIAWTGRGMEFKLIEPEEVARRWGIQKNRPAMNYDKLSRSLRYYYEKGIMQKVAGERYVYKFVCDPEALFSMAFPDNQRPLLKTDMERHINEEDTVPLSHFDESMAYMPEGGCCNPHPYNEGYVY
Sequence of ETV5 (P41161 whole entry): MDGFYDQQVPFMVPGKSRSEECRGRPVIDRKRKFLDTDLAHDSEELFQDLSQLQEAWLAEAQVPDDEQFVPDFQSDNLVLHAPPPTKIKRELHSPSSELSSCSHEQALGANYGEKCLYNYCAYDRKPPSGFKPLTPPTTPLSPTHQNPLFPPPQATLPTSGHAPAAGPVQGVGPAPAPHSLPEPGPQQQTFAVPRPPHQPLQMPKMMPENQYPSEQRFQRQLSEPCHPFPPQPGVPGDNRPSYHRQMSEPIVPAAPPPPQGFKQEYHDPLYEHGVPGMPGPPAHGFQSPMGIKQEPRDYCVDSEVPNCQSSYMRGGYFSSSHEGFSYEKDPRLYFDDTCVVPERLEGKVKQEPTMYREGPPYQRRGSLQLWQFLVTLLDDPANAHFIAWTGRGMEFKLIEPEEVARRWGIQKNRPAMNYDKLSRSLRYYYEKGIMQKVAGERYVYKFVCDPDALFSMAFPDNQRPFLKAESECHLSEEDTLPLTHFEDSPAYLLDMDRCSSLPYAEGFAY

As for GCCCTT, the binding signal in the experiment with FEV was 1.19 fold enrichment (6-mer frequency, TF over GST control); with ETV5, 1.16 fold enrichment (6-mer frequency, TF over GST control); with HSF1, 1.11 fold enrichment (6-mer frequency, TF over GST control); in the experiment with SPIC it was 1.1 fold enrichment (6-mer frequency, TF over GST control); with ELF4, 1.13 fold enrichment (6-mer frequency, TF over GST control); with ELK4, 1.19 fold enrichment (6-mer frequency, TF over GST control). In addition, the binding signal with ETV2 is 1.28 fold enrichment (6-mer frequency, TF over GST control); with ELF3 it was 1.29 fold enrichment (6-mer frequency, TF over GST control); with CRX, 1.06 fold enrichment (6-mer frequency, TF over GST control); with ETV1, 1.17 fold enrichment (6-mer frequency, TF over GST control).
AAATTT: the binding signal is 1.34 fold enrichment (6-mer frequency, TF over GST control) with FEV; 1.36 fold enrichment (6-mer frequency, TF over GST control) in the experiment with ETV5; 1.47 fold enrichment (6-mer frequency, TF over GST control) in the experiment with HSF1; 1.1 fold enrichment (6-mer frequency, TF over GST control) in the experiment with SPIC; 1.19 fold enrichment (6-mer frequency, TF over GST control) in the experiment with ELF4; 1.22 fold enrichment (6-mer frequency, TF over GST control) in the experiment with ELK4. Besides, the binding signal is 1.29 fold enrichment (6-mer frequency, TF over GST control) with ETV2; 1.43 fold enrichment (6-mer frequency, TF over GST control) with ELF3; 1.24 fold enrichment (6-mer frequency, TF over GST control) in the experiment with CRX; 1.35 fold enrichment (6-mer frequency, TF over GST control) with ETV1.
Turning to CCGGCT, the binding signal with FEV is 1.8 fold enrichment (6-mer frequency, TF over GST control); with ETV5, 1.89 fold enrichment (6-mer frequency, TF over GST control); with HSF1 it was 1.3 fold enrichment (6-mer frequency, TF over GST control); with SPIC, 1.46 fold enrichment (6-mer frequency, TF over GST control); in the experiment with ELF4 it was 1.68 fold enrichment (6-mer frequency, TF over GST control); with ELK4, 1.53 fold enrichment (6-mer frequency, TF over GST control). The binding signal in the experiment with ETV2 was 1.84 fold enrichment (6-mer frequency, TF over GST control); in the experiment with ELF3, 1.8 fold enrichment (6-mer frequency, TF over GST control); with CRX, 1.6 fold enrichment (6-mer frequency, TF over GST control); in the experiment with ETV1, 1.81 fold enrichment (6-mer frequency, TF over GST control).
As for TTCAAA, the binding signal is 1.25 fold enrichment (6-mer frequency, TF over GST control) in the experiment with FEV; 1.26 fold enrichment (6-mer frequency, TF over GST control) in the experiment with ETV5; 1.25 fold enrichment (6-mer frequency, TF over GST control) with HSF1; 1.35 fold enrichment (6-mer frequency, TF over GST control) in the experiment with SPIC; 1.26 fold enrichment (6-mer frequency, TF over GST control) in the experiment with ELF4; 1.33 fold enrichment (6-mer frequency, TF over GST control) with ELK4. The binding signal with ETV2 is 1.34 fold enrichment (6-mer frequency, TF over GST control); in the experiment with ELF3, 1.43 fold enrichment (6-mer frequency, TF over GST control); with CRX, 1.28 fold enrichment (6-mer frequency, TF over GST control); with ETV1, 1.32 fold enrichment (6-mer frequency, TF over GST control).
AACATC: the binding signal is 1.63 fold enrichment (6-mer frequency, TF over GST control) with FEV; 1.51 fold enrichment (6-mer frequency, TF over GST control) with ETV5; 1.3 fold enrichment (6-mer frequency, TF over GST control) with HSF1; 1.44 fold enrichment (6-mer frequency, TF over GST control) with SPIC; 1.41 fold enrichment (6-mer frequency, TF over GST control) with ELF4; 1.41 fold enrichment (6-mer frequency, TF over GST control) with ELK4. Moreover, the binding signal in the experiment with ETV2 is 1.45 fold enrichment (6-mer frequency, TF over GST control); with ELF3, 1.5 fold enrichment (6-mer frequency, TF over GST control); in the experiment with CRX, 1.12 fold enrichment (6-mer frequency, TF over GST control); in the experiment with ETV1 it was 1.43 fold enrichment (6-mer frequency, TF over GST control).
Take CTAAGT: the binding signal was 1.13 fold enrichment (6-mer frequency, TF over GST control) in the experiment with FEV; 1.18 fold enrichment (6-mer frequency, TF over GST control) with ETV5; 1.3 fold enrichment (6-mer frequency, TF over GST control) with HSF1; 1.24 fold enrichment (6-mer frequency, TF over GST control) in the experiment with SPIC; 1.24 fold enrichment (6-mer frequency, TF over GST control) in the experiment with ELF4; 1.13 fold enrichment (6-mer frequency, TF over GST control) in the experiment with ELK4. In addition, the binding signal with ETV2 is 1.24 fold enrichment (6-mer frequency, TF over GST control); in the experiment with ELF3, 1.02 fold enrichment (6-mer frequency, TF over GST control); with CRX it was 1.8 fold enrichment (6-mer frequency, TF over GST control); with ETV1 it was 1.18 fold enrichment (6-mer frequency, TF over GST control).
In the case of TCTTAG, the binding signal with FEV was 1.16 fold enrichment (6-mer frequency, TF over GST control); with ETV5 it was 1.21 fold enrichment (6-mer frequency, TF over GST control); in the experiment with HSF1, 1.5 fold enrichment (6-mer frequency, TF over GST control); with SPIC, 1.36 fold enrichment (6-mer frequency, TF over GST control); in the experiment with ELF4, 1.3 fold enrichment (6-mer frequency, TF over GST control); in the experiment with ELK4, 1.21 fold enrichment (6-mer frequency, TF over GST control). Besides, the binding signal with ETV2 is 1.26 fold enrichment (6-mer frequency, TF over GST control); with ELF3, 1.29 fold enrichment (6-mer frequency, TF over GST control); with CRX, 1.86 fold enrichment (6-mer frequency, TF over GST control); with ETV1, 1.25 fold enrichment (6-mer frequency, TF over GST control).
As to TATAGG, the binding signal was 1.15 fold enrichment (6-mer frequency, TF over GST control) in the experiment with FEV; 1.24 fold enrichment (6-mer frequency, TF over GST control) in the experiment with ETV5; 1.2 fold enrichment (6-mer frequency, TF over GST control) with HSF1; 1.34 fold enrichment (6-mer frequency, TF over GST control) with SPIC; 1.05 fold enrichment (6-mer frequency, TF over GST control) with ELF4; 1.14 fold enrichment (6-mer frequency, TF over GST control) in the experiment with ELK4. In addition, the binding signal in the experiment with ETV2 is 1.26 fold enrichment (6-mer frequency, TF over GST control); with ELF3 it was 1.19 fold enrichment (6-mer frequency, TF over GST control); in the experiment with CRX it was 1.42 fold enrichment (6-mer frequency, TF over GST control); in the experiment with ETV1, 1.13 fold enrichment (6-mer frequency, TF over GST control).
